The list is not random: actives were taken first. Their share in the collection is about 2.8%.
WRN inhibitor: inhibitors of human WRN helicase; Q14191; WRN helicase unwinding, fluorescent forked duplex, kinetic; Potency, µM (titrated, usually from 114 µM), without a hit: at the highest dose activity change, negative = inhibition, usual class: inhibitors; actives 0.46% (n = 360,000); AID 651768; further: potency means the concentration at half of the fitted maximal effect; on the % scale 0 is the no-effect control and ±100 the full control effect; nearly all actives have a fitted effect of over 55% in size
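WRN at 20 nM final preincubated with compound 15 min at room temperature; reaction started with 100 nM fluorophore/quencher forked duplex oligonucleotide and 2 mM ATP final. Unwinding followed kinetically by red fluorescence (ex 525, em 598 nm).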
Pol iota inh: DNA polymerase iota (human) inhibition. Potency, µM (titrated, usually from 115 µM), without a hit: top-dose activity, negative = inhibition, hits mostly inhibitors. actives 1% (n = 390,000). Pol iota fluorescent replication assay, 10 min. Q9UNA4; further: potency means the concentration at half of the fitted maximal effect
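Pol iota at 10 nM preincubated 15 min with compounds at room temperature; reaction started with fluorescent substrate, 50 nM final. Fluorescence read kinetically at 0 and 10 min; buffer-only wells as negative control.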
PI5P4Ka inh: PI5P4K alpha (human) kinase inhibition | max response, % | actives 1.2% (n = 330,000) | PI5P4Kalpha enzyme, ADP-Glo luminescence, 60 min; stronger effect = lower value; active means max response of -50% or lower; inconclusive means between -30% and -50%; inactive means -30% or higher; further: value at the top dose of about 77 µM; on the % scale 0 is the no-effect control and ±100 the full control effect
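Enzyme plus substrate dispensed, test compounds pinned in, then ATP (5 microM final) added. After 60 min at RT, ADP-Glo reagent 1 for 45 min and reagent 2 for 30 min preceded luminescence imaging.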
POLH inh: blocks human DNA polymerase eta activity | Potency, µM (titrated, usually from 114 µM), without a hit: top-dose activity change, negative = inhibition, usual class: inhibitors | AID 588591 | actives 1.2% (n = 390,000) | recombinant Pol eta, fluorescent DNA replication assay | Q9Y253; further: potency means the concentration at half of the fitted maximal effect; on the % scale 0 is the no-effect control and ±100 the full control effect
Target sequence (Q9Y253 whole entry, looked up): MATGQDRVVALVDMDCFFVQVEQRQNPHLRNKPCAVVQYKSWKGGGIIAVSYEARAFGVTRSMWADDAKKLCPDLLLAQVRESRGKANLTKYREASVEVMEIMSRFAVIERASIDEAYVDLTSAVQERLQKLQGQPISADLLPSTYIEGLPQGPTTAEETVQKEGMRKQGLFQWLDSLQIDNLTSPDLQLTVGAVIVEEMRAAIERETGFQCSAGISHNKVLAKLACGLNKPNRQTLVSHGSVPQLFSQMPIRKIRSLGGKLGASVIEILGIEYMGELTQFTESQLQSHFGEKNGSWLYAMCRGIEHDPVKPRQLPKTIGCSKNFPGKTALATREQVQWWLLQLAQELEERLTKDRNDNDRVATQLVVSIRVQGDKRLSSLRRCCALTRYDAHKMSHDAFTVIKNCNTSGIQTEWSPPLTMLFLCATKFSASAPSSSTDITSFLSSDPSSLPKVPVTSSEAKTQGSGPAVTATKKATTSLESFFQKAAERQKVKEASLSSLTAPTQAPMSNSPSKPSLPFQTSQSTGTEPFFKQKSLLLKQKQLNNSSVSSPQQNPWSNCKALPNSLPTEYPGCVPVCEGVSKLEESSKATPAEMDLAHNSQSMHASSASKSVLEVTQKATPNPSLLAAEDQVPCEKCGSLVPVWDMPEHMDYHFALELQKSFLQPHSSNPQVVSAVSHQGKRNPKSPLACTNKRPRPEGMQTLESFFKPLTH
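Pol eta (10 nM) was preincubated with compounds for 15 min at room temperature, after which fluorescent replication substrate (50 nM final) was added to start the reaction. Fluorescence was read kinetically at 0 and 10 min.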
POLK inh: blocks human DNA polymerase kappa activity | purified Pol kappa, fluorescent DNA synthesis assay, 10 min | Potency, µM (doses to about 107 µM), for inactives: at the highest dose activity, negative = inhibition, usual class: inhibitors | actives 0.53% (n = 400,000) | AID 588579; further: potency means the concentration at half of the fitted maximal effect; on the % scale 0 is the no-effect control and ±100 the full control effect
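First, compounds were pin-transferred onto 10 nM Pol kappa. After 15 min at room temperature, substrate was added to 50 nM final. Fluorescence was then measured kinetically at 0 and 10 min.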
Pol beta inh: blocks human DNA polymerase beta activity; Pol beta primer extension/strand displacement, fluorescence kinetic; Potency, µM (top dose mostly 114 µM), for the others: at the top dose activity change, negative = inhibition, usual class: inhibitors; actives 1.3% (n = 340,000); AID 485314; further: potency means the concentration at half of the fitted maximal effect; on the % scale 0 is the no-effect control and ±100 the full control effect
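Curves were derived by four-parameter Hill fits of normalized qHTS data. The kinetic fluorescent primer-extension read was taken at 0 and 10 min after 50 nM substrate, following a 15 min room-temperature preincubation of 10 nM enzyme with compounds.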
ADP-Glo interf: ADP-Glo luciferase interference, PI5P4K counter-screen; Potency, µM (titrated, usually from 76.9 µM), inactives show at the top dose activity change, negative = inhibition, hits mostly inhibitors; ADP-Glo detection counter-screen, luciferase luminescence, no enzyme; shares compounds with PI5P4Ka inh; 1,100 tested, under 10 active; AID 743285
Active calls of the source: *; ? = inconclusive; · = no result given; [ ] = dose if it differs, or a comment. Unless noted, the call rests on the fitted dose curve; in most records, active means well fitted curve in the direction sought with a large enough effect; inconclusive means small, poorly fitted or top-dose-only effect, or another doubt; inactive means no such curve, though single readings can be large; an effect the other way counts as inactive or inconclusive.

SMILES	WRN inhibitor	Pol iota inh	PI5P4Ka inh	POLH inh	POLK inh	Pol beta inh	ADP-Glo interf
O=C1NC(c2cc(Cl)cc([N+](=O)[O-])c2O)Nc2ccccc21 (stereo not given)	3.4%	-22.9%	-79.2*	-11.7%	1.0%	-4.6%	6.4%
O=C(NCc1ccccc1)C(c1ccccc1F)n1c(=O)c(-c2ccco2)nc2ccccc21 (stereo not given)	-5.8%	·	-63.6*	·	·	·	-5.3%
O=C(CN1CCCCC1)Nc1nnc(-c2ccc([N+](=O)[O-])cc2)s1	-14.5%[57.1 µM]	-22.7%	-70.5*	17.8µM*	-12.0%	7.7%	1.4%
COc1cc(Br)cc(CNc2ccc(F)c([N+](=O)[O-])c2)c1O	-9.0%	14.8%	-28.2	-15.6%	-7.3%	-0.6%	0.4%
CCOC1=C2[C@H](c3ccc(CC)cc3)N(S(=O)(=O)c3ccc(C)cc3)C[C@H]2C(C#N)(C#N)C(C#N)(C#N)C1	-5.9%	·	?	·	·	·	·
CCc1cc2c(=O)c(-c3nc4ccccc4n3C)coc2c(CN2CCCCC2)c1O	-11.9%	30.9%	-5.0	2.9%	-1.7%[60.1 µM]	19.2%	·
Cc1ccc(OCC(=O)Nc2ccc(C(=O)Nc3ccccc3C(=O)O)cc2)cc1C	-1.4%	·	-26.5	?	·	·	·
COc1cc(OC)c(NC(=O)c2cc3c(=O)oc4ccc(C)cc4c3s2)cc1Cl	·	17.9%	·	-1.1%	-1.3%	-12.5%	·
CCOc1ccc2nc(Cl)c(C3CC(c4ccco4)=NN3S(C)(=O)=O)cc2c1 (stereo not given)	-2.6%	?	-15.9	-8.5%	-19.0%	5.3%	·
O=C1Nc2c(c(=O)[nH]c(=O)n2-c2ccccc2)C1(NS(=O)(=O)c1ccc(Cl)cc1)C(F)(F)F (stereo not given)	·	?	·	-15.9%	-11.5%	5.9%	·
N#C/C(=C/c1ccc(O)c(O)c1)C(=O)NCc1ccc(Cl)cc1	?	?	?	?	-19.9%	26.8%	·
COc1cc(/C=C2\C=Cc3ccccc32)ccc1N(C)C	·	?	·	·	1.2%	·	·
CCOc1ccc(-c2cc(NC(=O)Nc3ccc(Cl)cc3)c(C(=O)OC)s2)cc1	·	74.6%	·	-4.2%	4.6%	17.9%	·
CN(c1cccc(NC(=O)c2ccc(N(C)S(=O)(=O)c3ccccc3)cc2)c1)S(C)(=O)=O	-1.9%[11.6 µM]	?	-55.5*	-17.1%	-2.8%	16.7%	-4.4%
COc1ccc(-c2cc(C(F)F)n3ncc(C(=O)n4ccnc4C)c3n2)cc1	-2.7%	-22.3%	-25.7	-18.0%	-3.4%	-28.7%	2.8%
CCn1c(C(=O)OC)cc2c1ccn2-c1ccc(F)cc1	?	?	-50.2*	-5.4%	-18.2%	-6.4%	-1.9%
CCOc1cc(/C=C2/C(=N)N3C(=NC2=O)SN=C3S(C)(=O)=O)ccc1OC(=O)c1ccco1	-5.4%	?	?	3.1%	-28.3%	5.0%	·
CN(C)C(=O)c1ccc(NC(=O)COC(=O)C2=COCCO2)cc1	1.3%	?	?	0.2%	-27.4%	·	1.7%
NC(=O)c1c(NC(=O)c2cc3ccccc3o2)sc2c1CCC2	-13.0%[57.1 µM]	?	-55.9*	?	-32.5%	50.1µM*	-13.6%
N#Cc1c(NC(=O)CSc2ncccn2)oc(-c2ccccc2)c1-c1ccccc1	?	?	-58.2*	10µM*	?	·	5.8%
CCCCCCCCN1C(=O)[C@H](CC(=O)NCc2ccc(C)o2)C[C@@]2(C(=O)OC)CC(C)(C)CC=C12	-3.6%	·	-51.0*	·	·	·	-1.0%
C[C@H](CO)N1C[C@H](C)[C@@H](CN(C)S(=O)(=O)c2ccc3c(c2)OCCCO3)OCc2cnnn2CCCC1=O	-3.5%	·	-61.3*	-2.2%	·	·	-2.9%
COc1ccc(C2=NCCn3nc4cc(OC)ccc4c32)cc1	-3.2%	17.7%	-82.4*	-1.1%	-10.8%	·	3.9%
Cc1cc(C)c2nc(-c3ccccn3)cc(C(=O)Nn3cnnc3)c2c1	-4.3%	83.8%	-24.5	-20.8%	-14.4%	15.2%	·
Cc1ccccc1Nc1n[nH]c(=S)s1	-2.8%	·	?	-8.0%	·	·	·
